# Experimental data: PubChem BioAssay AID1851 (National Center for Advancing Translational Sciences (NCATS), 2009)
# Several values for one entry are separate records, joined by “and”; a condition that tells them apart may be missing. Equal values may be shown once. Hit rate of the full screen: of about 16,000 compounds, about 2,600 (16%) were called active. About 20% were inconclusive and are not listed. A selection follows. Values without a mark were called inactive. Calls come from the whole dose curve; as a rule, active = well fitted curve in the direction sought with a large enough effect; inconclusive = small, poorly fitted or top-dose-only effect, or effect the other way; inactive = no such curve, though single readings can be large or run the other way. Square brackets hold non-standard residues; d marks the D form. Peptide text beside a SMILES is read from it.
# Molecular target: Cytochrome P450 2D6 (Homo sapiens) (UniProt P10635)
# Assay: Cytochrome panel assay with activity outcomes
# Conditions: recombinant CYP, pro-luciferin dealkylation, luminescence, p450-cyp2d6; series mostly up to 57.1 µM; activity, negative = inhibition: at the top concentration
# % is set by controls: 0 for no effect and ±100 for the full control effect.
# Cytochrome P450 2D6 (Homo sapiens), sequence (P10635 whole entry, looked up): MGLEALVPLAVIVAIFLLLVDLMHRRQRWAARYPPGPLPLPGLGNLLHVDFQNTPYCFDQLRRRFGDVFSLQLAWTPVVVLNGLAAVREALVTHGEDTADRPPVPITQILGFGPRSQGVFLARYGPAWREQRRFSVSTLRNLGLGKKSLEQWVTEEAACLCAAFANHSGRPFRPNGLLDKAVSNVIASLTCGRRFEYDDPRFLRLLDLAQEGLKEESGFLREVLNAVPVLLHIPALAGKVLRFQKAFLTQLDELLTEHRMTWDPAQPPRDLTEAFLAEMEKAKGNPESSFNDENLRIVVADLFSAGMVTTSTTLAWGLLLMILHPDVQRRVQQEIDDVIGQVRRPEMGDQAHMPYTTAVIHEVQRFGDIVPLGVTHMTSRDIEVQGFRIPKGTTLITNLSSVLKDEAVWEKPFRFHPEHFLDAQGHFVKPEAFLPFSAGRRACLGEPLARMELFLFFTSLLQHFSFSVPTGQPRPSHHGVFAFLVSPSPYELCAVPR
SMILES,"activity, negative = inhibition",AC50
O=C(CN1CCN(Cc2ccccc2)CC1)N1CCCc2c1c(=O)oc1ccc(O)cc21,–,12600 nM (active)
O=c1n(-c2ccccc2)c(=O)n2n1CC[C@H]1/C(=N\OC[C@@H](O)COCc3ccco3)[C@H]3O[C@@H]3[C@@H](O)[C@@H]12,0.6% [at 11.4 µM] and 20% [at 11.4 µM],–
Cc1cc(C)c(C(N)=O)c(SCC(=O)c2ccc(Cl)cc2)n1,-3.15%,–
Fc1cccc(F)c1C(Nc1nncs1)Nc1nncs1,19.1% [at 11.4 µM],–
CCOC(OCC)P(=O)(O)CCCNCc1ccc(Cl)c(Cl)c1,8.85%,–
CCOC(=O)c1cc2c(=O)n3ccccc3nc2n(CCOC)c1=NC(=O)C(C)(C)C,23.5%,–
Cc1ccc(C)c(C(=O)CN2C3=NCCCN3c3ccccc32)c1,–,10 nM (active)
O[C@@H](COc1ccc(Cl)cc1Cl)CN1CCCC1,–,316 nM (active)
COc1ccc(-c2cc(C(F)(F)F)n3nc(C(=O)N4CCCCC4)cc3n2)cc1,-17.1%,–
Cc1ccc(C)c(OCCCC(C)(C)C(=O)O)c1,1.86% [at 25.6 µM],–
CN(C)Cc1ccccc1-c1nccc(Nc2ccc(F)cc2)n1,–,10000 nM (active)
COc1ccc(NC(=O)CC#N)cc1OC,-8.73%,–
CCN(CC)Cc1c(O)c(Cl)cc2c3c(c(=O)oc12)CCCC3,–,2510 nM (active)
Cc1ccc(/S(C)=N/S(=O)(=O)c2ccc(C)cc2)cc1 (stereo unspecified),-12.1%,–
COCC(=O)N1CCC2(CCCN(C(=O)Nc3cccc(F)c3)C2)CC1,1.9%,–
COc1cccc(N=Cc2c[nH][nH]c2=O)c1,-11.7%,–
Cc1ccc(C(=O)NC2CCCCCC2)cc1N1CCCC1=O,-11.6%,–
COc1cccc(C2=NOC(C(=O)NCCN3CCOCC3)C2)c1 (stereo unspecified),-13.5%,–
COc1ccc(NC(=O)N2CC3(CCN(C(=O)c4c(C)noc4C)CC3)C2)cc1,-3.71%,–
COCc1c(C(=O)OCC(=O)N2c3ccccc3NC(=O)C2(C)C)oc2ccccc12,9.74%,–
O=S(=O)(c1ccccc1)N1CCC[C@@]2(CCN(C(c3ccccc3)c3ccccc3)C2)C1,–,631 nM (active)
C#CCCCO/N=C1/[C@H]2O[C@@H]2[C@@H](O)[C@H]2[C@H]1CCn1c(=O)n(Cc3cc4c(cc3Cl)OCO4)c(=O)n12,-0.473% [at 11.4 µM],–
Cc1ccc(C(=O)ON=C2CCN(S(=O)(=O)c3ccccc3)CC2)cc1,-18%,–
ON(CCc1ccccn1)Cc1ccccc1,-0.364% [at 11.4 µM],–
CN(N=O)c1ccc(/C=C\c2ccnc3ccccc23)cc1,-11% [at 11.4 µM],–
O=C1c2ccccc2C(=O)N1CCCCN(C(=O)c1cccc([N+](=O)[O-])c1)c1ccc(Cl)cc1,-20.7%,–

SMILES,"activity, negative = inhibition",AC50
CCN(CC)CCN1c2ccccc2Sc2ccc3ccccc3c21,–,631 nM (active)
COc1ccc(S(=O)(=O)N(CCc2ccccc2)CC(=O)N2CCOCC2)cc1,-14.5%,–
CCC(C(=O)N1CCOCC1)n1c(C(=O)OC)cc2occc21 (stereo unspecified),-3.34%,–
CC1(C)CC(NC(=O)c2ccc3c(c2)OCO3)CC(C)(C)N1,-9.2%,–
CN(C)c1cc[n+](CC(=O)Nc2cc(C(F)(F)F)ccc2Cl)cc1,–,126 nM (active)
Cc1cccc(OCCn2c(-c3ccco3)nc3ccccc32)c1,–,5010 nM (active)
COc1ccc2c(c1)nc(SCC(=O)c1ccc(Br)s1)n2C,–,5010 nM (active)
CC1(C)[C@@H]2CC[C@]1(C)[C@@H](OC(=O)/C=C\c1ccccc1)C2,2.99% [at 11.4 µM],–
CCOC(=O)c1cn(-c2nc(-c3ccc(Cl)cc3)cs2)c2c(F)c(N3CC(C)OC(C)C3)c(F)cc2c1=O (stereo unspecified),–,inactive
Cc1ccc2cc3cc(C(=O)N4CCCCC4C)oc3nc2c1 (stereo unspecified),-7.91%,–
CSc1nc2ccccc2cc1/C=C(\C#N)c1cccc(Cl)c1,-24.3%,–
COc1ccc(-c2nc3cnc(N4CCNCC4)nc3n(C)c2=O)cc1,-2.18%,–
CCOC(=O)CCN1C(=O)[C@H]2[C@H]3[C@H](O)[C@H](O)C/C(=N/OC/C=C(\C)CCC=C(C)C)[C@H]3CC[C@@H]2C1=O,1.08% [at 11.4 µM],–
C[C@@H](C[C@H](N)C(=O)O)C(=O)O,14.5% [at 11.4 µM],–
O=C(Cn1c(C(F)(F)F)nc2ccccc21)c1ccc(F)cc1,-10.1%,–
Oc1ccc2ccccc2c1CN(Cc1c(O)ccc2ccccc12)C1CCCCC1,–,631 nM (active)
CC(=O)Nc1ccc(Sc2ncccc2C(=O)Nc2ccc(F)cc2)cn1,2.14%,–
N[C@H](CO)C(=O)NCC(=O)O (H-[dS]-Gly-OH),-2.94% [at 11.4 µM],–
COc1ccc(OCc2nnc(SCC(=O)N3c4ccccc4Sc4ccc(Cl)cc43)o2)cc1,14.4%,–
C#CCSc1nc(Cc2ccc(Cl)cc2)nc2ccccc12,-18.9%,–
CC(=O)NNC(=O)CCC(=O)Nc1ccccc1,-4.27%,–
Cc1ccccc1C(=O)N1CCc2ccccc2C1,–,inactive
COCCn1c(=O)c(-c2ccccc2)nc2cnc(Nc3ccccc3)nc21,0.836%,–
Cc1oc(C(C)(C)C)cc1C(=O)Nc1cccc(/C=C/C(=O)O)c1,11.9%,–
CCC(=O)N1CCN(c2ccc(NC(=O)c3cccs3)cc2)CC1,1.92%,–
